Source: PubChem BioAssay (Tox21)
Inconclusive results are not listed. Calls of active or inactive are those of the source. Unless noted, calls come from the whole dose curve; as a rule, active = well fitted curve in the direction sought with a large enough effect in the repeat runs; inconclusive = weak or mixed curves; inactive = no such curve, though single readings can be large; an effect the other way counts as inactive or inconclusive.

Legend:
[1] = qHTS assay to identify small molecule agonists of the TGF-beta/Smad signaling pathway - cell viability counter screen (AID 1346829); note: top concentration of the series differs between compounds; nearly all actives have a fitted effect of over 45% in size
Procedure, shortened: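 Same-well cytotoxicity: CellTiter-Glo added after the 2 hr room-temperature beta-lactamase substrate step, luminescence measured 30 min later; cells had 5 hr of compound at 37 C.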

[2] = qHTS assay to identify small molecule agonists of the TGF-beta/Smad signaling pathway (AID 1346859; active = well fitted activation curve with a large enough effect in the signal ratio in the repeat runs, not every such curve was filed as active; the % refers to the signal ratio; note: series mostly up to about 77 µM)
Procedure, shortened: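 Reporter line: HEK 293T with stably integrated SBE-controlled beta-lactamase. Compound exposure lasts 5 hr at 37 C and 5% CO2; substrate loading follows for 2 hr at room temperature, with emission read at 460 and 530 nm.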

[3] = target: Thyrotropin-releasing hormone receptor (Homo sapiens) (UniProt P34981); test: qHTS assay to identify small molecule antagonists of the thyrotropin-releasing hormone receptor (TRHR) signaling pathway (AID 1346877; active = well fitted inhibition curve with a large enough effect in the repeat runs, not every such curve was filed as active; note: series mostly up to about 51 µM)
Procedure, shortened: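 Antagonism is measured as suppression of the calcium response to 1 nM TRH in TRHR-HEK293 cells that have been dye-loaded for 2 h at 37 °C after overnight plating. Each compound is tested at 15 concentrations in triplicate.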

[4] = target: Thyrotropin-releasing hormone receptor (Homo sapiens) (UniProt P34981); test: qHTS assay to identify small molecule agonists of the thyrotropin-releasing hormone receptor (TRHR) signaling pathway (AID 1346891; calls by dose curve;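 note: HEK293 cells expressing TRHR with calcium dye readout; series mostly up to about 58 µM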)
Procedure, shortened: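 Cells: TRHR-Hek293, seeded and incubated 18 h. Dye loading: 2 h at 37 °C. Compound added from DMSO stock by pin tool. Read-out: kinetic calcium fluorescence over 3 min.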

[5] = Human pregnane X receptor (PXR) small molecule agonists, qHTS cell viability counter screen (AID 1346977); note: nearly all actives have a fitted effect of over 50% in size
Procedure, shortened: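 Cytotoxicity counter screen run in the same wells as the PXR luciferase assay, using PXR-Luc HepG2 cells in charcoal-stripped serum medium. Viability: CellTiter-Fluor fluorescence after 24hr compound treatment.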

[6] = Caspase-3/7 induction in HepG2 cells by small molecules, qHTS assay (AID 1346978); note: nearly all actives have a fitted effect of over 15% in size
Procedure, shortened: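 Caspase-3/7 induction was measured by Caspase-Glo 3/7 luminescence (30 min, room temperature) after a 17 hr compound exposure of wild-type HepG2 cells seeded at 2,000 per well and pre-incubated 5 hr.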

[7] = Caspase-3/7 induction in CHO-K1 cells by small molecules, qHTS cell viability counter screen (AID 1346979); note: nearly all actives have a fitted effect of over 35% in size
Procedure, shortened: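 Cytotoxicity counter screen run in parallel with the caspase-3/7 assay: CHO-K1 cells, 16hr compound treatment at 37C, then CellTiter-Fluor for 1hr before fluorescence reading.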

[8] = Caspase-3/7 induction in CHO-K1 cells by small molecules, qHTS assay (AID 1346980); note: nearly all actives have a fitted effect of over 15% in size
Procedure, shortened: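 Luminescent Caspase-Glo 3/7 read (30min, room temperature) quantified apoptosis induction. Cells were wild-type CHO-K1, treated with compound for 17hr at 37 C and 5% CO2.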

[9] = Caspase-3/7 induction in HepG2 cells by small molecules, qHTS cell viability counter screen (AID 1346981); note: series mostly up to about 92 µM; nearly all actives have a fitted effect of over 30% in size
Procedure, shortened: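 Cell viability is measured as a cytotoxicity counter screen alongside the Caspase-Glo 3/7 readout in identical wells. Wild-type HepG2 cells are treated with test compounds for 16 hr at 37 C before CellTiter-Fluor addition and a 1-hr incubation.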

[10] = target: Nuclear receptor subfamily 1 group I member 2 (Homo sapiens) (UniProt O75469); test: Human pregnane X receptor (PXR) small molecule agonists, qHTS assay (AID 1346982); note: nearly all actives have a fitted effect of over 35% in size; note: potency is the fitted concentration of half-maximal effect
Procedure, shortened: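 Cells: HepG2 stably carrying PXR-Luc. Medium held 5% charcoal-stripped FBS. Compounds in DMSO added after 5 hr plating, incubated 24 hr, then luminescence quantified with ONE-Glo.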

[11] = target: Cytochrome P450 2C19 (Homo sapiens) (UniProt P33261); test: Cytochrome P450 Family 2 Subfamily C Member 19 (CYP2C19) small molecule antagonists: luciferase reporter qHTS assay (AID 1671197); note: nearly all actives have a fitted effect of over 65% in size; note: potency is the fitted concentration of half-maximal effect; for activity change, negative = inhibition: series mostly up to about 120 µM
Procedure, shortened: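 Quantitative high-throughput screen of the Tox21 library using CYP2C19 with proluciferin substrate. Reaction: NADPH regeneration, 37C, 1 h, after 10 min compound preincubation at room temperature. Readout: luminescence.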

[12] = target: Cytochrome P450 2C9 (Homo sapiens) (UniProt P11712); test: Cytochrome P450 Family 2 Subfamily C Member 9 (CYP2C9) small molecule antagonists: luciferase reporter qHTS assay (AID 1671198); note: nearly all actives have a fitted effect of over 50% in size; note: potency is the fitted concentration of half-maximal effect; for activity change, negative = inhibition: series mostly up to about 120 µM
Procedure, shortened: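 Enzyme-substrate mix preincubated with compound 10 min at room temperature; reaction started with NADPH regeneration solution, 1 h 37C. Luminescent luciferin product read after 20 min detection reagent.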

[13] = target: Voltage-gated inwardly rectifying potassium channel KCNH2 (Homo sapiens) (UniProt Q12809); test: Human Ether-a-go-go-Related Gene (hERG) channel small molecule antagonists: fluorescence cell-based qHTS assay (AID 1671200); note: nearly all actives have a fitted effect of over 50% in size; note: potency is the fitted concentration of half-maximal effect;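 for activity change, negative = inhibition: hERG-expressing U2OS cells given a thallium stimulus after FluxOR II dye loading; series mostly up to about 77 µM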
Procedure, shortened: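 Fluorescence at 540 nm emission (480 nm excitation) was recorded kinetically for 2 min at 1-second intervals once the thallium-containing stimulus reached cells previously loaded with FluxOR II dye.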

[14] = target: Nuclear receptor subfamily 1 group I member 2 (Rattus norvegicus) (UniProt Q9R1A7); test: Rat pregnane X receptor (rPXR) activation by small molecules, qHTS assay (AID 1346983); conditions: rPXR luciferase reporter cells, One-Glo luminescence, 24 h; max activation: active compounds read high; note: nearly all actives have a fitted effect of over 20% in size
Procedure, shortened: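 Luminescent readout (One-Glo luciferase, 30 min room temperature) followed 24 hr compound treatment at 37 C of rPXR cells plated 2,000 per well and preincubated 5hr; qHTS format with compounds delivered in DMSO.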

[15] = target: Nuclear receptor subfamily 1 group I member 2 (Homo sapiens) (UniProt O75469); test: Human pregnane X receptor (PXR) activation by small molecules, qHTS assay (AID 1346985); note: nearly all actives have a fitted effect of over 40% in size
Procedure, shortened: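 DPX-2 cells (HepG2 co-transfected with a PXR response element and a CYP3A4-promoter luciferase construct) were seeded at 2,000 per well, rested 5 hr at 37C, then exposed to DMSO-dissolved compounds for 24 hr. Activation was read as luciferase luminescence.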

[16] = target: Cytochrome P450 1A2 (Homo sapiens) (UniProt P05177); test: Cytochrome P450 Family 1 Subfamily A Member 2 (CYP1A2) small molecule antagonists: luciferase reporter qHTS assay (AID 1671199); note: nearly all actives have a fitted effect of over 50% in size; note: potency is the fitted concentration of half-maximal effect; for activity change, negative = inhibition: series mostly up to about 120 µM
Procedure, shortened: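 Compounds were incubated with CYP1A2 and a luminogenic proluciferin substrate for 10 min at room temperature before the reaction was started with NADPH regeneration solution. After 1 h, detection reagent was added and light output, proportional to CYP activity, was recorded.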

[17] = target: Nuclear receptor subfamily 1 group I member 2 (Homo sapiens) (UniProt O75469); test: CYP3A4 induction through human pregnane X receptor (PXR) by small molecules, qHTS assay (AID 1346984); note: nearly all actives have a fitted effect of over 40% in size
Procedure, shortened: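 Quantitative HTS in DPX-2 cells, i.e. HepG2 transfected with PXR response element and CYP3A4-promoter luciferase. Compounds in DMSO incubated 24hr at 37C; then P450-Glo CYP3A4 substrate, 3uM final, 3hr; One-Glo luminescence.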

[18] = target: Cytochrome P450 3A4 (Homo sapiens) (UniProt P08684); test: Cytochrome P450 Family 3 Subfamily A Member 4 (CYP3A4) small molecule antagonists: luciferase reporter qHTS assay (AID 1671201)
Procedure, shortened: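 qHTS, 1536-well. CYP3A4 + proluciferin substrate, cpd 10 min RT → NADPH regen 1 h RT → detection reagent 20 min → luminescence (RLU). Ketoconazole positive control.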

[19] = target: Cytochrome P450 2D6 (Homo sapiens) (UniProt P10635); test: Cytochrome P450 Family 2 Subfamily D Member 6 (CYP2D6) small molecule antagonists: luciferase reporter qHTS assay (AID 1671196)
Procedure, shortened: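 Enzyme and proluciferin substrate were first combined with test chemical for 10 min at room temperature. Adding NADPH regeneration solution started a 1 h reaction, stopped with luciferin detection reagent and read by luminescence 20 min later.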
% is set by controls: 0 for no effect and ±100 for the full control effect.

Chain of Nuclear receptor subfamily 1 group I member 2 (Rattus norvegicus) (Q9R1A7 whole entry, looked up): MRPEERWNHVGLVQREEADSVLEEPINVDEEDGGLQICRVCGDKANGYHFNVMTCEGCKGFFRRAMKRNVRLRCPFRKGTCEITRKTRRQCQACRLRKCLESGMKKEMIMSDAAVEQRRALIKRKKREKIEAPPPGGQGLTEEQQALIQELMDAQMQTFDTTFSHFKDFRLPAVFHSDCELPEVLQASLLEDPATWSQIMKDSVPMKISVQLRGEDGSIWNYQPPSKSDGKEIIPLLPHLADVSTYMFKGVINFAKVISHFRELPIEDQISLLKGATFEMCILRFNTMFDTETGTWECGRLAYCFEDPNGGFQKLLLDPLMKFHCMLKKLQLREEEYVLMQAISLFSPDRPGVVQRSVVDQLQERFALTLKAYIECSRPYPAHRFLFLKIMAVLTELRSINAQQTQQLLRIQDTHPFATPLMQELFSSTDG
Chain of Voltage-gated inwardly rectifying potassium channel KCNH2 (Homo sapiens) (Q12809 whole entry, looked up): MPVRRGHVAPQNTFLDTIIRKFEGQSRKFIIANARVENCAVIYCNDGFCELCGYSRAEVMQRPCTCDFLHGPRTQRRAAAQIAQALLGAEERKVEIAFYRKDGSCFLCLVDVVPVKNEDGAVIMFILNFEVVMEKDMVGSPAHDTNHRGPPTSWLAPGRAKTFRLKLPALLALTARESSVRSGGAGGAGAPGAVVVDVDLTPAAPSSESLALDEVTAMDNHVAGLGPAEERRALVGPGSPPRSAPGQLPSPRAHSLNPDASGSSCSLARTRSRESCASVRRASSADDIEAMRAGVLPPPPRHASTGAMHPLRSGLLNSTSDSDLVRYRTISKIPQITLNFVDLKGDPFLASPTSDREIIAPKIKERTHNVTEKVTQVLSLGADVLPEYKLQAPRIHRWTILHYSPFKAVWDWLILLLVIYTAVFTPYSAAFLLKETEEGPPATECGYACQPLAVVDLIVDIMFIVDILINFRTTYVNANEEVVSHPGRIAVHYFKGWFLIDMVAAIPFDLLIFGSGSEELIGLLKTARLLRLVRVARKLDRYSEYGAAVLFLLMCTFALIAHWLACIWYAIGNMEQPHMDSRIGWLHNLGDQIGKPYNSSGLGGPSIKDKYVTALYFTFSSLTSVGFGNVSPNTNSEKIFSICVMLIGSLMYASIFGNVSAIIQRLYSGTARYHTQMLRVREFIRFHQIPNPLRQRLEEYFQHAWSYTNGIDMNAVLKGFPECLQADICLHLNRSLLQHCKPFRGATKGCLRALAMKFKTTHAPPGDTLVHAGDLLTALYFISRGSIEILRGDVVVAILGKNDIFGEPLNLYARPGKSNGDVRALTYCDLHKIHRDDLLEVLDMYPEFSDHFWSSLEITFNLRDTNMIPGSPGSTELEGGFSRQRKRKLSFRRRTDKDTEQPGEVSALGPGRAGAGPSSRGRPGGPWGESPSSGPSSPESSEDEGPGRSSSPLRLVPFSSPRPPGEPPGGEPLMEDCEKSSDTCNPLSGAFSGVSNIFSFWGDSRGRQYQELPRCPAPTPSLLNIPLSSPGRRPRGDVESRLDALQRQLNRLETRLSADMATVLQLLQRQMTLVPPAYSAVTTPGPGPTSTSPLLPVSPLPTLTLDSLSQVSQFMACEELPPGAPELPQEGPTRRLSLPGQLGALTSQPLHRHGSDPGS
Chain of Thyrotropin-releasing hormone receptor (Homo sapiens) (P34981 whole entry, looked up): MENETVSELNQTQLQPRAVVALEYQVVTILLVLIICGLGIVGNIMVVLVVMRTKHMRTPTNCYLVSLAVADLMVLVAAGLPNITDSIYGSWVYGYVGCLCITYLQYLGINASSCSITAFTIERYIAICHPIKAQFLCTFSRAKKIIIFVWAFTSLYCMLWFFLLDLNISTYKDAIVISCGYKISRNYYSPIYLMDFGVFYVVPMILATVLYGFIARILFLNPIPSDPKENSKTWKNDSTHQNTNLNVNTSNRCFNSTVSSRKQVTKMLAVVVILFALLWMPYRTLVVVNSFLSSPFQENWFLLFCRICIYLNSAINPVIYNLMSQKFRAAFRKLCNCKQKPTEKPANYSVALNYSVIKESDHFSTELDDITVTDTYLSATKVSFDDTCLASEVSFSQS
Chain of Cytochrome P450 2D6 (Homo sapiens) (P10635 whole entry, looked up): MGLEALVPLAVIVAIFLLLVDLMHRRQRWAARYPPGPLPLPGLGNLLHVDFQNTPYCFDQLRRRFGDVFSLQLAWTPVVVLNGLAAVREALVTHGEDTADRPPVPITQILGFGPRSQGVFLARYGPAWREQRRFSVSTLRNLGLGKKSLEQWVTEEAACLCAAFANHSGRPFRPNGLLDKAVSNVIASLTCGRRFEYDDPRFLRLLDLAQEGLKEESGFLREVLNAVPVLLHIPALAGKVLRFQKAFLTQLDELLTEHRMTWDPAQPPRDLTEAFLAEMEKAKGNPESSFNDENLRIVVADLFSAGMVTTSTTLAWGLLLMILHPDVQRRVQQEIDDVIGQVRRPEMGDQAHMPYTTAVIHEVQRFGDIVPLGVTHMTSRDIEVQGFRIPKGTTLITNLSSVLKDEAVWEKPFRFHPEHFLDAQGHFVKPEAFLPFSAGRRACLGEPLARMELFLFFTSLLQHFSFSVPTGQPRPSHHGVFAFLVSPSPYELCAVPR
Chain of Cytochrome P450 3A4 (Homo sapiens) (P08684 whole entry, looked up): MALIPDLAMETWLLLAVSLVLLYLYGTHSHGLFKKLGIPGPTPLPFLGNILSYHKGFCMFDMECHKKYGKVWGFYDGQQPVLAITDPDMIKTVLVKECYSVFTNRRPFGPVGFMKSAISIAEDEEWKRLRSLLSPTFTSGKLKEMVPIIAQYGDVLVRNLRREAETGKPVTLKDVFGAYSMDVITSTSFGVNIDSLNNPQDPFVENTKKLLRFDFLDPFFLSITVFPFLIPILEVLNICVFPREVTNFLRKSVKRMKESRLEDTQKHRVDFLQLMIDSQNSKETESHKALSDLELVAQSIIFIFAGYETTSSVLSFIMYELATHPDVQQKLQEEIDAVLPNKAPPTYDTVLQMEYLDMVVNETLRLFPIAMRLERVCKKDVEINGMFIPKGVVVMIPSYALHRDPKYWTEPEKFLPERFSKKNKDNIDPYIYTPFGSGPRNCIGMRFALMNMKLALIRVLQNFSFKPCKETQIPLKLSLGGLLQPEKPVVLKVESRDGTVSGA
Chain of Cytochrome P450 2C9 (Homo sapiens) (P11712 whole entry, looked up): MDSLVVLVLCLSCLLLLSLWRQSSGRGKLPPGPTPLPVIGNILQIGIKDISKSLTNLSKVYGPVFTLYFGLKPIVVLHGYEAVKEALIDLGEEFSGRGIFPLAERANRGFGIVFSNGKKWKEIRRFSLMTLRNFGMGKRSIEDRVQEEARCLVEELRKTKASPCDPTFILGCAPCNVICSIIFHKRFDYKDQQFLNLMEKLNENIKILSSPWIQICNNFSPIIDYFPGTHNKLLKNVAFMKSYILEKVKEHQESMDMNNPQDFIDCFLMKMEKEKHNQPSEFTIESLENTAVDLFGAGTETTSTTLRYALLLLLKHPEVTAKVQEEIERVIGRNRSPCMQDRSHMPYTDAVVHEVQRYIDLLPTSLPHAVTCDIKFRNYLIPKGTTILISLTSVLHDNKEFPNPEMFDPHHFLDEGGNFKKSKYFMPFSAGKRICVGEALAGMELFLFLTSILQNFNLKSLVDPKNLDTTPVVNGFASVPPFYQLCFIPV
Chain of Cytochrome P450 2C19 (Homo sapiens) (P33261 whole entry, looked up): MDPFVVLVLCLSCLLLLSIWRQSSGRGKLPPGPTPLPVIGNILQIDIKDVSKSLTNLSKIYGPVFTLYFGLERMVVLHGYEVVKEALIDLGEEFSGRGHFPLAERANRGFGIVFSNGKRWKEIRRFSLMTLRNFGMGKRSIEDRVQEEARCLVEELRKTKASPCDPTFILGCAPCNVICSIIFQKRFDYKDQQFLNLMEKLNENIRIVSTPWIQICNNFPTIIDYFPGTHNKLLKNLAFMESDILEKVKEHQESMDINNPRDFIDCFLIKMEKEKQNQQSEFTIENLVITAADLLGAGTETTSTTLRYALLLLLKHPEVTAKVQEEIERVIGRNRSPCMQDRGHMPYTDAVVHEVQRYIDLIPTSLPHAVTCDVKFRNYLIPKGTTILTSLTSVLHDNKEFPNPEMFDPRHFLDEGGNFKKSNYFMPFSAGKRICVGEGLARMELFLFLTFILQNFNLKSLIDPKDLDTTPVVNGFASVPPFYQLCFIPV
Chain of Nuclear receptor subfamily 1 group I member 2 (Homo sapiens) (O75469 whole entry, looked up): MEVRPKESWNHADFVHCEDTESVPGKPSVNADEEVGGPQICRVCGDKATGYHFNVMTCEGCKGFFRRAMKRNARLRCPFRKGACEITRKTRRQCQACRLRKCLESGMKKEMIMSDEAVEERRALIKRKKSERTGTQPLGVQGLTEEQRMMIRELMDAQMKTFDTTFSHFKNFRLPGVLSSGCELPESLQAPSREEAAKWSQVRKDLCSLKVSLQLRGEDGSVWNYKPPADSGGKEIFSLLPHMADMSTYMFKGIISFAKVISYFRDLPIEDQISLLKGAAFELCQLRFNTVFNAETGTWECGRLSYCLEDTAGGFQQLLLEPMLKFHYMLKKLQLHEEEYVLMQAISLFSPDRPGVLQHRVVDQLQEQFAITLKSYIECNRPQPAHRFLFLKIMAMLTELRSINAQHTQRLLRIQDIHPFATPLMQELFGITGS
Chain of Cytochrome P450 1A2 (Homo sapiens) (P05177 whole entry, looked up): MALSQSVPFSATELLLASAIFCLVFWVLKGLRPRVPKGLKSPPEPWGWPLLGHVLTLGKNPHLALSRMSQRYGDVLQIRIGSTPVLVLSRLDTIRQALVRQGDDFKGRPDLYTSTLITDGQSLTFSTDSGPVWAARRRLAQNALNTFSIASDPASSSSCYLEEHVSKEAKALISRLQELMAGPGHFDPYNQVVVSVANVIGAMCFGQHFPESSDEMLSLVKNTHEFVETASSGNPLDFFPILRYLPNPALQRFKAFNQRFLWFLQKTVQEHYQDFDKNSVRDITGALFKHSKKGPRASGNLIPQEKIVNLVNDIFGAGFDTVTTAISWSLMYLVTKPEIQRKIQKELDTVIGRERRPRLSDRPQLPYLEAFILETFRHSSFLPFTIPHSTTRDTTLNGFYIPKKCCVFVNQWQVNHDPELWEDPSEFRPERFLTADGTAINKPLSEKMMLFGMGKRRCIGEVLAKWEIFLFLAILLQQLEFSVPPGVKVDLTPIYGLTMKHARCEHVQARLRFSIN

O=C1CC2(CCCC2)CC(=O)N1CCNCC1COc2ccccc2O1 (stereo unspecified)
active: Potency [10] 13.3 µM | Potency [13] 19 µM
inactive: outcome [1] | outcome [2] | outcome [3] | Potency [4] | outcome [5] | outcome [6] | Potency [7] | outcome [8] | outcome [9] | Potency [11] | Potency [12]

COc1cc2nc(N3CCN(C(=O)C4CCCO4)CC3)nc(N)c2cc1OC (stereo unspecified)
inactive: outcome [1] | outcome [2] | outcome [3] | Potency [4] | outcome [5] | outcome [6] | Potency [7] | outcome [8] | outcome [9] | max activation [14] 0.468% | outcome [15] | Potency [12] | Potency [16]

C[C@@H]1CC[C@@]2(OC1)O[C@H]1C[C@H]3[C@@H]4CC[C@H]5C[C@@H](O)CC[C@]5(C)[C@H]4CC(=O)[C@]3(C)[C@H]1[C@@H]2C
inactive: activity change, negative = cytotoxicity [1] -1.03% [at 6.97 µM] | activation [2] -4.07% [at 6.97 µM] | activity, negative = inhibition [3] 1.5% [at 4.65 µM] | activation [4] -0.339% [at 5.23 µM] | activity change, negative = cytotoxicity [5] 11.4% [at 8.39 µM] | caspase activation [6] 0.244% [at 8.39 µM] | activity change, negative = cytotoxicity [7] 2.81% [at 8.39 µM] | caspase-3/7 activation [8] -0.713% [at 8.39 µM] | activity change, negative = cytotoxicity [9] 6.1% [at 8.39 µM] | activation [10] -7.1% [at 8.39 µM] | max activation [14] -0.0535% | outcome [17] | outcome [15] | activity change, negative = inhibition [11] 11.3% [at 10.5 µM] | activity change, negative = inhibition [12] 3.54% [at 10.5 µM] | activity change, negative = inhibition [16] 10.1% [at 10.5 µM] | activity change, negative = inhibition [13] 3.03% [at 6.97 µM] | activity change, negative = inhibition [18] 29.8% [at 10.5 µM]

CN1CCN(C(=O)C2CCCCC2)CC1
inactive: outcome [1] | outcome [2] | outcome [3] | Potency [4] | outcome [5] | outcome [6] | Potency [7] | outcome [8] | outcome [9] | Potency [10] | max activation [14] -9.64% | outcome [17] | outcome [15] | Potency [19] | Potency [12] | Potency [16] | Potency [13] | Potency [18]

O=C1Nc2ccccc2C1=O
inactive: outcome [1] | outcome [2] | outcome [3] | Potency [4] | outcome [5] | outcome [6] | Potency [7] | outcome [8] | outcome [9] | Potency [10] | Potency [19] | Potency [12] | Potency [13] | Potency [18]
active: Potency [16] 39.6 µM

CCOC(=O)CN1CCCC1=O
inactive: outcome [1] | outcome [2] | outcome [3] | Potency [4] | outcome [5] | outcome [6] | Potency [7] | outcome [8] | outcome [9] | Potency [10] | Potency [11] | Potency [12] | Potency [16] | Potency [13] | Potency [18]

CCN1CCN(C(=O)N[C@@H](C(=O)N[C@@H]2C(=O)N3[C@@H]2SC(C)(C)[C@H]3C(=O)O)c2ccccc2)C(=O)C1=O
inactive: outcome [1] | outcome [2] | outcome [3] | Potency [4] | outcome [5] | outcome [6] | Potency [7] | outcome [8] | outcome [9] | Potency [10] | Potency [19] | Potency [11] | Potency [12] | Potency [16]

CC(=O)O[C@@H]1CC2C3CCc4cc(OC(=O)c5ccccc5)ccc4C3CCC2(C)[C@H]1OC(C)=O (stereo partly specified)
inactive: outcome [1] | outcome [2] | outcome [3] | Potency [4] | outcome [5] | outcome [6] | Potency [7] | outcome [8] | outcome [9] | Potency [10] | Potency [11] | Potency [16] | Potency [18]
active: Potency [12] 11 µM

CC(=O)Oc1ccc(C(C)=O)cc1
inactive: outcome [1] | outcome [2] | outcome [3] | Potency [4] | outcome [5] | outcome [6] | Potency [7] | outcome [8] | outcome [9] | Potency [10] | Potency [19] | Potency [12] | Potency [13] | Potency [18]
active: Potency [16] 33 µM

CCCC(=O)CC
active: Potency [11] 41.2 µM | Potency [16] 20.6 µM
inactive: outcome [1] | outcome [2] | outcome [3] | Potency [4] | outcome [5] | outcome [6] | Potency [7] | outcome [8] | outcome [9] | Potency [10] | Potency [19] | Potency [12] | Potency [13] | Potency [18]

CC(=O)c1c(C)cc(C(C)(C)C)cc1C
inactive: outcome [1] | outcome [2] | outcome [3] | Potency [4] | outcome [5] | outcome [6] | Potency [7] | outcome [8] | outcome [9] | Potency [10] | Potency [12] | Potency [13] | Potency [18]
active: Potency [11] 71 µM

N=C(N)S(=O)O
inactive: outcome [1] | outcome [2] | outcome [3] | Potency [4] | outcome [5] | outcome [6] | Potency [7] | outcome [8] | outcome [9] | Potency [10] | Potency [19] | Potency [11] | Potency [12] | Potency [13]

CN(C)CCc1c[nH]c2ccc(CS(=O)(=O)N3CCCC3)cc12
inactive: outcome [1] | outcome [2] | outcome [3] | Potency [4] | outcome [5] | outcome [6] | Potency [7] | outcome [8] | outcome [9] | Potency [10] | max activation [14] -1.76% | outcome [17] | outcome [15] | Potency [11] | Potency [12] | Potency [16] | Potency [13] | Potency [18]

Cc1cc(O)c(Cl)cc1C
active: Potency [11] 71 µM
inactive: outcome [1] | outcome [2] | outcome [3] | Potency [4] | outcome [5] | outcome [6] | Potency [7] | outcome [8] | outcome [9] | Potency [10] | Potency [19] | Potency [12] | Potency [13] | Potency [18]

Cc1cc(N)no1
inactive: outcome [1] | outcome [2] | outcome [3] | Potency [4] | outcome [5] | outcome [6] | Potency [7] | outcome [8] | outcome [9] | Potency [10] | Potency [11] | Potency [12] | Potency [13] | Potency [18]

CCCCCCCCCCCC(C)=O
inactive: outcome [1] | outcome [2] | outcome [3] | Potency [4] | outcome [5] | outcome [6] | Potency [7] | outcome [8] | outcome [9] | Potency [10] | Potency [19] | Potency [11] | Potency [12] | Potency [13] | Potency [18]
